Screening results (PubChem BioAssay)
Sampled rows, rich in hits. Any-hit rate of the full collection: about 1.6%.
PLAP activator: activators of human placental alkaline phosphatase; AID 696; hit rate 1.2% among 96,000; purified PLAP enzyme, luminescent substrate read-out; stronger effect = higher value; activation fold at 20 µM; in the data active = activation fold above about 2
PTPN22 inh 2: LYP (human) phosphatase inhibition; recombinant LYP catalytic domain, DiFMUP fluorescence; inhibition, % at 2 µM; hit rate 0.21% among 96,000; AID 640;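 active = inhibition at 2 µM at or above a set limit, the screen mean plus 3 SD, cut at about 24% in these data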;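 also: 0% = DMSO with enzyme and 100% = enzyme fully blocked by orthovanadate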
Target sequence (Q9Y2R2 whole entry, looked up, the tested form may be a part): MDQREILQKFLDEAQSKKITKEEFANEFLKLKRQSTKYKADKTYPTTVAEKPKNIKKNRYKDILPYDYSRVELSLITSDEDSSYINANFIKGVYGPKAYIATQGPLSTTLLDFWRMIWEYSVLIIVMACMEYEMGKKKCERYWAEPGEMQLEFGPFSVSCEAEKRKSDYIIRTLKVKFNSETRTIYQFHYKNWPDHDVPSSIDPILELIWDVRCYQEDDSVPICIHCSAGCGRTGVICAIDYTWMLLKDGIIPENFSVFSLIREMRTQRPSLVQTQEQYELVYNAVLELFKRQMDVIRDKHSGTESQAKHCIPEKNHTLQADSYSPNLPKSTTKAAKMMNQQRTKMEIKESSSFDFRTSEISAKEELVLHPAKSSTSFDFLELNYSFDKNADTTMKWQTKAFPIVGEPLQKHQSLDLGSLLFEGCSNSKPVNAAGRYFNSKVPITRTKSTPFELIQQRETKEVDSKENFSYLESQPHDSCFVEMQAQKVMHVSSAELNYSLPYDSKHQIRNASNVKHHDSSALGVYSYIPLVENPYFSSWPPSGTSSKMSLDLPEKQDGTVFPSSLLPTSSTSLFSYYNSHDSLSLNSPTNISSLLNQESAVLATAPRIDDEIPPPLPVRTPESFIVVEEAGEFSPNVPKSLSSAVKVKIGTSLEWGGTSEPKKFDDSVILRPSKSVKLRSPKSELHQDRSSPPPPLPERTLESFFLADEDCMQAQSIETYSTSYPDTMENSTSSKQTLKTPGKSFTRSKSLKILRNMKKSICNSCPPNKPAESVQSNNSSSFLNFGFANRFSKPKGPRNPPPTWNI
LYP act: LYP (human) phosphatase activation; Q9Y2R2; recombinant LYP, DiFMUP fluorescence; 0 = plate median, 100 = signal doubled; activation, % at 2 µM; hit rate 0.11% among 96,000;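 active = activation at 2 µM above a set limit, the mean plus 5 SD, cut at about 37% in these data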
TNAP act DEA: activates human TNAP at intermediate phosphate acceptor concentration | purified TNAP, CDP-star luminescence, 100 mM DEA, 30 min; stronger effect = higher value; scale: 0 levamisole-inhibited, 1 vehicle-only enzyme | activation factor at 20 µM | 64,000 tested, under 10 active;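 active = activation factor of at least 2 at 20 µM, relative to controls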
MT1-MMP txn act: activates MT1-MMP transcription; HT1080 MT1-MMP promoter luciferase reporter, luminescence, overnight; stronger effect = higher value; hit rate 0.16% among 86,000; activation factor at 10 µM;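 active = activation factor of at least 2 for MT1-MMP transcription at 10 µM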
Active calls of the source: *; x = no result shown.

SMILES	PLAP activator	PTPN22 inh 2	LYP act	TNAP act DEA	MT1-MMP txn act
O=c1[nH]c2cc3c(cc2cc1CN(CC1CCCO1)S(=O)(=O)c1ccccc1)OCCO3 (stereo not drawn)	0.9	x	x	0.9	1
COc1ccc(-c2nnc(SC(C)C(=O)Nc3ccc4c(c3)OCCO4)o2)cc1 (stereo not drawn)	2.1*	-9.9	7.7	1	1.6
COC(=O)/C(=C(/F)SCC(C)=O)C(F)(F)F	1.1	4.7	-2.3	x	1.3
CCn1c(-c2cc(-c3cc(OC)ccc3OC)nc3ccccc23)n[nH]c1=S	2.3*	2.5	-3.8	x	x
COc1ccc(C2N=C(N)N=C(N)N2c2ccccc2OC)cc1OC (stereo not drawn)	1	12.2	-8.5	x	1.1
Cc1cc([N+](=O)[O-])nn1CC(=O)NNC(=S)Nc1ccc([N+](=O)[O-])cc1	1.1	35.3*	-33.1	x	x
CC(=O)Nc1ccc(Nc2ncnc3c2cnn3-c2cccc(C)c2)cc1	1	5.6	-4.4	0.9	1.3
COc1ccc2nc(C)[nH]c(=O)c2c1	0.9	0.1	-1.9	1	1.3
CCCCOC(=O)Nc1ccc(C(C)C)cc1	x	2.4	-1.9	x	2.2*
CCN(CC)CCNc1ncnc2c1[nH]c1ccc(OC)cc12	x	-1.7	-0.6	1	1.2
CCc1nc(SCC(=O)c2cc(C)ccc2C)n[nH]1	2.3*	-2.2	0.7	1	0.9
CCCCNc1ccccc1C(=O)OCC(=O)Nc1ccc(S(N)(=O)=O)cc1	2.1*	-4.1	2.4	x	x
CC1Cc2ccccc2N1C(=O)CSc1nnc2c(n1)[nH]c1ccc(F)cc12 (stereo not drawn)	x	0.7	-2.0	x	1.1
N=C1C(c2nc3ccccc3c(=O)[nH]2)=C(O)CN1c1ccccc1	2.2*	-4.1	4.7	x	x
Cn1c(=S)[nH]c2ccccc21	1	2.3	-0.7	x	1
CCOc1ccccc1NC(=O)CN(c1ccc(C)cc1)S(=O)(=O)c1c(C)noc1C	0.9	26.8*	-23.8	0.9	1.1
COC(=O)c1ccc(C(NC(=O)OCc2ccccc2)/C(F)=C/[C@@H](C)C(=O)NCc2cc(C)on2)cc1 (stereo partly drawn)	x	x	x	x	1.1
c1ccc(-c2nnc(CSc3nc4ccccc4[nH]3)o2)cc1	2.2*	-12.4	9.7	0.9	1
CNC(=S)NNC(=O)c1cccn(Cc2cccc(Cl)c2)c1=O	1.6	59.7*	-58.7	x	x
Cc1ccc(CNC(=O)[C@H]2C[C@@H]2[C@H](NP(=O)(c2ccccc2)c2ccccc2)c2ccccc2)c(F)c1F	x	x	x	x	1.2
c1ccc2[nH]c(CSc3nnc(-c4ccncc4)o3)nc2c1	2.2*	x	x	0.9	1.2
CCN(CC)c1nc(OCCNC(=O)Nc2ccccc2)nc(N(CC)CC)n1	2.1*	11.0	-8.9	x	1
CCC1=C2CC[C@H]3C(=O)N(CC(=O)OC)C(=O)[C@H]3[C@H]2[C@@]2(Cc3ccccc3)C(=NCCc3c[nH]c4ccccc34)OC(=O)N2C1=O	x	x	x	x	1.2
CC1(C)Cc2c(sc(NC(=O)c3ccc(Br)o3)c2C#N)CO1	1.4	-6.1	2.5	0.9	2.3*
Cc1ccc(CNC(=O)C2(CC(C)C)C=CCN2C(=O)c2ccccc2)o1 (stereo not drawn)	x	x	x	x	1
SMILES	PLAP activator	PTPN22 inh 2	LYP act	TNAP act DEA	MT1-MMP txn act
O=C(CSc1nnc(-c2ccc(Cl)s2)o1)N1CCCc2ccccc21	0.8	24.5*	-24.4	1	1
Cc1cc(Cl)c(S(=O)(=O)N2CCCC2)cc1OCC(=O)NC1CCCCC1	2*	-5.4	8.2	x	1.2
CCC1=C2CC[C@H]3C(=O)N(c4ccccc4)C(=O)[C@H]3[C@H]2[C@@]2(Cc3ccccc3)C(=O)N(CC(=O)OC)C(=O)N2C1=O	x	x	x	x	1.1
COCCNC(=O)c1ccc2c(=O)n(Cc3ccco3)c(SCC(=O)NC3CCCC3)nc2c1	2.2*	-0.3	-2.2	x	1.3
CCc1ccc2nc(NC(=O)c3ccc4c(=O)[nH]c(CN5CCOCC5)nc4c3)sc2c1	2.3*	28.4*	-28.1	0.9	1.3
CC(=O)N1CC2(CC2)CC1c1ccccc1 (stereo not drawn)	x	x	x	x	1.1
CCOc1ccc2nc(Nc3nc(CSc4nnnn4-c4ccccc4)cc(=O)[nH]3)nc(C)c2c1	2.5*	10.8	-8.7	x	1.1
COC(=O)[C@H]1C[C@@H]1[C@H](NC(=O)c1cc(C)nn1C)c1ccccc1	x	x	x	x	1.2
CCC/C=C(\CCC)C(NC(=O)c1ccc(-c2ccccc2)cc1)c1ccc(C(=O)OC)cc1 (stereo not drawn)	x	x	x	x	1.2
COc1ccc(NC(=S)NNC(=O)Cn2nc([N+](=O)[O-])cc2C)cc1	2.2*	-2.2	7.8	x	x
COc1ccc(OC)c(-n2c(-c3ccc(C)cc3)n[nH]c2=S)c1	0.9	4.3	-4.5	x	1.1
COC(=O)c1ccc(C(NC(=O)OCc2ccccc2)/C(C)=C/[C@@H](C)C(=O)NCCN2CCOCC2)cc1 (stereo partly drawn)	x	x	x	x	1
O=C(CCN1C(=O)/C(=C/c2cccc(Br)c2)SC1=S)NNC(=O)c1cccnc1	2.2*	16.1	-14.3	x	x
O=C(NCCOc1nc(N2CCOCC2)nc(N2CCOCC2)n1)Nc1ccccc1	1.1	13.3	-11.4	x	1.1
CC(=O)Nc1nc2n(n1)C(c1ccccc1)C=C(c1ccccc1)N2 (stereo not drawn)	2.1*	-3.1	0.4	1	1.1
CC[C@H]1C2=C3C(CC[C@H]4C(OCc5ccc(F)cc5C(F)(F)F)OC[C@](C)([C@@H]34)N(C(=O)OC(C)(C)C)C2)C(COC(C)=O)C1COC(C)=O (stereo partly drawn)	x	x	x	x	1.2
c1ccc(-c2nc3c(ccc4ccccc43)[nH]2)nc1	x	9.0	-9.6	x	2.3*
Cc1cccc2nc(=S)n(C(=O)c3ccco3)n12	1	-8.5	6.3	0.9	2.1*
Nc1ccc(Cc2nc3c(ccc4ccccc43)[nH]2)cc1	1	15.9	-14.4	x	x
COC(=O)C1=C(N)Oc2cc(C)n(CC3CCCO3)c(=O)c2C1c1ccc(Cl)cc1 (stereo not drawn)	1.4	-2.5	2.4	0.9	1.2
Cc1nc(SCC(=O)NCCc2ccc(Cl)cc2)nc(C)c1C	0.9	-0.3	-3.1	x	1.1
CCCN(CC1CC1)C(=O)CSc1nnc(-c2cc(-c3cccs3)nc3ccccc23)o1	1.7	9.1	-6.1	x	1.2
COC(=O)C1(C)C=CC2(CCCCC2)N1C(=O)c1ccccc1 (stereo not drawn)	x	x	x	x	1.1
O=c1cc(CO)oc(CN2CCN(c3cccc(C(F)(F)F)c3)CC2)c1O	2.2*	0.7	0.5	x	1.1
Cc1sc(/N=C/c2ccccc2O)c(C#N)c1C	1	3.8	-2.4	x	2*
SMILES	PLAP activator	PTPN22 inh 2	LYP act	TNAP act DEA	MT1-MMP txn act
Cc1ccc2oc3nc(C)c(C(=O)Nc4cccc(C(F)(F)F)c4)cc3c(=O)c2c1	0.8	30.6*	-28.5	x	x
Cc1nnc(SCC(=O)N2CCN(S(=O)(=O)c3ccc(Cl)cc3)CC2)[nH]c1=O	1.6	7.9	-10.5	0.9	1.1
CCOc1ccc2nc(NC(=O)C(NS(=O)(=O)c3cccc4nsnc34)C(C)C)sc2c1 (stereo not drawn)	2.4*	4.2	-4.7	x	x
Oc1ccccc1CNc1cnc2ccccc2c1	x	-5.4	5.3	x	2.1*
CCCCc1ccc(-c2ccc(Br)cc2)nc1	x	5.8	-5.7	x	2*
NC1=NC2(CCCCC2)n2c(nc3ccccc32)N1	1.3	12.7	-12.8	1	1.3
CCOC(=O)Cc1cc(=O)[nH]c(Nc2nc3ccccc3o2)n1	1.7	4.8	-6.7	0.7	1.2
Clc1cnc(N/N=C/c2cccs2)c(Cl)c1	1.5	11.1	-9.3	x	1.6
